This is a sample that favours compounds with a hit; in the whole collection about 11% have one here.
PLK1 PBD inh: inhibitors of human PLK1 polo-box domain binding; Plk1 PBD binding of FITC phosphopeptide, fluorescence polarization; Potency, µM, for the others: max response, negative = inhibition, actives largely listed as inhibitors; hit rate 2.8% among 360,000; AID 720504; also: series mostly up to about 57 µM; % is scaled to controls: 0 for no effect and ±100 for the full control effect; nearly all actives have a fitted effect of over 65% in size
VDR inhibitor: inhibitors of human vitamin D receptor; hit rate 0.93% among 400,000; VDR-SRC2-3 peptide fluorescence polarization, 2 h; P11473; Potency, µM, for inactives: max response, negative = inhibition, hits mostly inhibitors; also: % is scaled to controls: 0 for no effect and ±100 for the full control effect
Target sequence (P11473 whole entry, looked up): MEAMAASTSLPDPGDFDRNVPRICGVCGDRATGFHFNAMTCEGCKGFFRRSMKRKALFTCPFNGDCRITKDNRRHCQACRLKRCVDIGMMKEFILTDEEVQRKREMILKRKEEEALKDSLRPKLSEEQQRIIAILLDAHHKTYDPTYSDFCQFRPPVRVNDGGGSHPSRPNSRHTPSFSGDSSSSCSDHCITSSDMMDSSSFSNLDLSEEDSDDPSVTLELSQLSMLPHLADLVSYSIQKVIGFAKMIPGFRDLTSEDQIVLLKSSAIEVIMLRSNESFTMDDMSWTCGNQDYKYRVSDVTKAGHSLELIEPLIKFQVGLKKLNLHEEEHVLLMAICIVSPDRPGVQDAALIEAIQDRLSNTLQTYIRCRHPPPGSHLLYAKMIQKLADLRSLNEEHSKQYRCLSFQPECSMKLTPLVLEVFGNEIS
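Signal is fluorescence polarization, reporting how far test compounds block the interaction of VDR with the SRC2-3 coregulator peptide after a 2 h room-temperature incubation.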
JMJD2A Tudor inh: inhibitors of human JMJD2A Tudor domain; AlphaScreen JMJD2A-Tudor / H3K4me3 peptide binding; Potency, µM (top dose mostly 114 µM), inactives show at the top dose activity change, negative = inhibition, actives largely listed as inhibitors; hit rate 4.4% among 390,000; also: % is scaled to controls: 0 for no effect and ±100 for the full control effect; nearly all actives have a fitted effect of over 50% in size
G9a block: G9a (human) methyltransferase inhibition; Potency, µM (top dose mostly 102 µM), inactives show at the highest dose activity, negative = inhibition, most hits filed as inhibitors; hit rate 8.8% among 350,000; G9a H3K9 monomethylation, AlphaScreen, 2 h; AID 504332; Q96KQ7; also: % is scaled to controls: 0 for no effect and ±100 for the full control effect; nearly all actives have a fitted effect of over 75% in size
Target sequence (Q96KQ7 913-1193 limits assumed): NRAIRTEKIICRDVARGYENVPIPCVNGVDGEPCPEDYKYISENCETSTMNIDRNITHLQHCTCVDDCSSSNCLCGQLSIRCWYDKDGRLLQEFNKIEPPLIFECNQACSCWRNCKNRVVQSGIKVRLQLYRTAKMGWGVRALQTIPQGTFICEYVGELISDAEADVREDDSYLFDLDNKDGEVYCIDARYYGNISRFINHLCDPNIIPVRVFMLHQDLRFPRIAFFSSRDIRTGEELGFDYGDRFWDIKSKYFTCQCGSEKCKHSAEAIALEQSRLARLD
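G9a (20 nM) was preincubated 15 min with compound, then reacted 2 h at room temperature with 500 nM biotin-H3K9 peptide and 20 µM SAM. Monomethyl-H3K9 detected by AlphaScreen using anti-H3K9me1 antibody.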
BAZ2B inh: inhibitors of human BAZ2B bromodomain | Q9UIF8 | Potency, µM (top dose mostly 114 µM), for inactives: at the top dose activity change, negative = inhibition, most hits filed as inhibitors | AID 504333 | AlphaScreen BAZ2B-H3K14Ac peptide displacement | hit rate 4.4% among 360,000; also: % is scaled to controls: 0 for no effect and ±100 for the full control effect; nearly all actives have a fitted effect of over 60% in size
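AlphaScreen luminescence quantifies BAZ2B engagement of H3K14Ac peptide; the protein and biotinylated peptide are both at 50 nM final, buffer PBS pH 7.4 with 0.01% Tween-20, all steps at room temperature.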
HP1b chromo inh: inhibitors of HP1-beta chromodomain binding to methylated histone tails; AID 540317; hit rate 0.56% among 390,000; P83916; AlphaScreen HP1-beta / biotin-H3K9me3 peptide binding; Potency, µM (titrated, usually from 114 µM), inactives show at the top dose activity change, negative = inhibition, hits mostly inhibitors; also: nearly all actives have a fitted effect of over 70% in size
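AlphaScreen: HP1-beta (50 nM) preformed 30 min with biotin-H3(1-18)K9me3 peptide (50 nM) in PBS pH 7.4, 0.01% Tween-20. Compound added for 30 min at RT, then streptavidin donor/nickel chelate acceptor beads (10 ug/mL) for 30 min.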
* hit, by the source's call; [ ] = another dose, or the depositor's remark. Calls follow the shape of the dose curve; as a rule, active = well fitted curve in the direction sought with a large enough effect; inconclusive = small, poorly fitted or top-dose-only effect, or another doubt; inactive = no such curve, though single readings can be large; an effect the other way counts as inactive or inconclusive. Potency is read from the fitted curve at half-maximal effect.

Results for Cc1ccc(-c2nc(S(=O)(=O)c3ccc(F)cc3)c(SCC(=O)NCC3CCCO3)o2)cc1 (configuration not stated) ?
PLK1 PBD inh: 18.9µM*; VDR inhibitor: -20.4%; JMJD2A Tudor inh: -18.9%[57.1 µM]; G9a block: 14.1µM*; BAZ2B inh: 1.2%; HP1b chromo inh: -18.8%

Results for COC(=O)[C@@]1(Cc2ccc(OC)cc2)[C@@H]2C(=CC(=O)[C@H]2CC(=O)C(=O)N2CCCC2)CN1C(=O)c1ccccc1 ?
PLK1 PBD inh: -7.3%; VDR inhibitor: 89.1µM*; JMJD2A Tudor inh: 8.4%; G9a block: inconclusive; BAZ2B inh: -9.2%; HP1b chromo inh: 40.1%

How did Cc1cccc(N2CCN(c3ccc(NC(=O)/C=C(/C(=O)O)c4ccccc4)cc3)CC2)c1 do in these assays?
PLK1 PBD inh: -4.0%; VDR inhibitor: 7.9%; JMJD2A Tudor inh: inconclusive; G9a block: 8.91µM*; BAZ2B inh: inconclusive; HP1b chromo inh: inconclusive

How did COC(=O)C1CCN(C(=O)COC(=O)CNC(=O)c2ccc(Cl)cc2Cl)CC1 do in these assays?
PLK1 PBD inh: -23.0%; VDR inhibitor: -21.6%; JMJD2A Tudor inh: -3.4%; G9a block: 3.3%[12.7 µM]; BAZ2B inh: 12.3%; HP1b chromo inh: 30.1%

Results for CCN(CC)C(=O)CN1C(=O)/C(=C/c2ccccc2)SC1=S ?
PLK1 PBD inh: 26.7µM*; VDR inhibitor: inconclusive; JMJD2A Tudor inh: -29.4%[11.4 µM]; G9a block: 8.7%; BAZ2B inh: -3.0%; HP1b chromo inh: 0.9%

How did Cc1csc(Nc2cccc3ccccc23)n1 do in these assays?
PLK1 PBD inh: -17.5%; VDR inhibitor: -17.0%; JMJD2A Tudor inh: inconclusive; G9a block: 44.7µM*; BAZ2B inh: 50.1µM*; HP1b chromo inh: inconclusive

Results for CCOC(=O)c1c(-c2ccccc2)csc1NC(=O)c1cc(-c2ccccc2OC)on1 ?
PLK1 PBD inh: 23.8µM*; VDR inhibitor: inconclusive; JMJD2A Tudor inh: 1.4%; HP1b chromo inh: -15.9%

Results for Cc1ccc(/C=N\NC(=O)CCc2n[nH]c(=O)[nH]c2=O)o1 ?
PLK1 PBD inh: 16.8µM*; VDR inhibitor: inconclusive; JMJD2A Tudor inh: 15.8µM*; G9a block: -41.7%; BAZ2B inh: 3.4%; HP1b chromo inh: 5.4%

Results for CCn1c(C)cc(/C=C2\SC(=O)N(CC(=O)Nc3ccc(C)c(C)c3)C2=O)c1C ?
PLK1 PBD inh: -11.6%; VDR inhibitor: -14.6%; JMJD2A Tudor inh: -5.5%[57.1 µM]; G9a block: 17.6%; BAZ2B inh: 0.4%[57.1 µM]; HP1b chromo inh: 32.4%

Results for CN1CCN(C(=S)c2ccc(-c3cccc(Cl)c3Cl)o2)CC1 ?
PLK1 PBD inh: -2.3%; VDR inhibitor: -8.2%; JMJD2A Tudor inh: 28.2µM*; G9a block: 39.8µM*; BAZ2B inh: inconclusive; HP1b chromo inh: 44.7µM*

How did O=C(Cc1cccs1)N1CCN(c2nc(-c3ccc(Cl)cc3)cs2)CC1 do in these assays?
PLK1 PBD inh: -11.9%; VDR inhibitor: 19.8%; JMJD2A Tudor inh: -22.3%; G9a block: 70.8µM*; BAZ2B inh: -6.4%; HP1b chromo inh: -12.1%

What do the screens show for `COc1ccccc1OCC(=O)N/N=C/c1c(O)ccc2ccccc12`?
G9a block: 92.6%; BAZ2B inh: 15.4%

What do the screens show for `O=C1/C(=C/c2ccccc2)CCC1C1CCCC1` (configuration not stated)?
PLK1 PBD inh: -17.6%; VDR inhibitor: 2.5%; JMJD2A Tudor inh: 17.1%; G9a block: 12.3%[59 µM]; BAZ2B inh: -3.7%; HP1b chromo inh: 54.4%

What do the screens show for `COc1ccc(CCNC(=O)c2ccc(-c3ccc([N+](=O)[O-])cc3)o2)cc1OC`?
PLK1 PBD inh: -22.9%; VDR inhibitor: -13.1%; JMJD2A Tudor inh: -20.2%; G9a block: -6.7%[59 µM]; BAZ2B inh: -22.4%; HP1b chromo inh: 13.1%

How did COCCCN1C2=C(C(=O)CC(C)(C)C2)C(c2ccc(OC)c(OC)c2)C2=C1CC(C)(C)CC2=O do in these assays?
PLK1 PBD inh: -0.8%; VDR inhibitor: -5.7%; JMJD2A Tudor inh: -11.3%; G9a block: 70.8µM*; BAZ2B inh: -16.8%; HP1b chromo inh: 23.4%

Results for CCn1nc(C)cc1C(=O)Sc1cccc(Br)c1 ?
PLK1 PBD inh: inconclusive; VDR inhibitor: inconclusive; JMJD2A Tudor inh: 72.4%; G9a block: 267.4%; BAZ2B inh: 100.7%; HP1b chromo inh: 120.1%

How did Fc1cccc(NC(=S)N2CCc3ccccc32)c1 do in these assays?
PLK1 PBD inh: -19.5%; VDR inhibitor: -5.2%; JMJD2A Tudor inh: -22.1%; G9a block: inconclusive; BAZ2B inh: -28.1%; HP1b chromo inh: 14.8%

Results for CCNC(=O)CCSc1nnc(-c2ccc(O)cc2)o1 ?
VDR inhibitor: inconclusive; JMJD2A Tudor inh: 0.3%; G9a block: 12.6µM*; BAZ2B inh: 1.2%; HP1b chromo inh: -2.5%

Results for Cc1cccc(N2CCN(c3ccc(NC(=O)c4ccccc4)cc3C(=O)O)CC2C)c1 (configuration not stated) ?
VDR inhibitor: -5.5%; JMJD2A Tudor inh: 89.1µM*; G9a block: inconclusive; BAZ2B inh: 79.4µM*; HP1b chromo inh: -1.3%

Results for S=C1NCN(Cc2ccco2)CN1 ?
PLK1 PBD inh: -5.9%; VDR inhibitor: -5.8%; JMJD2A Tudor inh: -9.4%; G9a block: 2.4%; BAZ2B inh: 1.3%; HP1b chromo inh: 19.1%

How did Cn1c2ccc(F)cc2c2nnc(SCCN3CCOCC3)nc21 do in these assays?
PLK1 PBD inh: inconclusive; VDR inhibitor: -9.0%; JMJD2A Tudor inh: 0.4%; G9a block: 50.1µM*; BAZ2B inh: -1.2%; HP1b chromo inh: 51.6%

Screening results deposited in PubChem by National Center for Advancing Translational Sciences (NCATS).
